Molecules are shown by their SMILES. The panel holds about 83,000 compounds, 20% with a hit somewhere; the sample as a whole holds those more often.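 Treatment: one concentration, 48 hours, 96-well format. Scoring: percent growth, with anything below 10 considered active.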 A number with no mark means an inactive call. Active and inactive are the calls of the source.

This test deals with MDA-MB-468 breast. The experiment in a line: NCI-60 one-dose screen, 48 h (100 = growth as untreated, 0 = no growth, -100 = all killed). The following applies: 10 µM unless noted.
As for `C#CC(C)(O)[C@@H]1C[C@H](CC(=O)O)C1(C)C` (stereo partly drawn), the growth is 114%.

Turning to `Cc1sc2nc3[nH]/c(=C\c4ccc(Cl)cc4)c(=O)n3c(=O)c2c1C`, the growth is 101%.

Turning to `CC1C(=O)CCCC1=O`, the growth is 122%.

Take `CS(=O)(=O)c1nccc(-c2c(-c3cccc(OCc4ccc(Cl)c(C(F)(F)F)c4)c3)nc3sccn23)n1`: the growth is -66.1% (active).

For the molecule `COC(=O)CCOc1ccccc1`, the growth was 80%.

`CC(=O)OCc1nc(C#N)c(N(C)C)o1`: the growth is 94.1%.

As to `O=C(CNc1nc2ccccc2s1)Nc1ccc(-c2nc3ccccc3s2)cc1`, the growth is -17.8% (active).

As for `COc1ccc(-c2ccc3cc(C(=O)Nc4ccc(O)c(C(=O)/C=C/c5cc(OC)c(OC)c(OC)c5)c4)ccc3c2)cc1`, the growth was 82.2%.

For `COc1ccc(C2c3ccc4ccccc4c3Oc3ncn(CCCn4ccnc4)c(=N)c32)cc1OC` (stereo not drawn), the growth was 47.5%.

Consider `CCNc1nc(-c2ccc(Cl)c(OC)c2)c(-c2ccnc(NCCCNS(=O)(=O)c3ccc(Cl)cc3)n2)s1`, for which the growth was 63.3%.

`CC(=O)Nc1ccc(-n2c(O)c(/C=N/NC(=O)Cc3ccccc3Nc3c(Cl)cccc3Cl)sc2=S)cc1`: the growth is 94.2%.

For `COc1ccc(Nc2c3ccccc3nc3ccccc23)cc1`, the growth is 14.1%.

On to `Clc1ccc2[nH]cc(-c3cncn3CCc3ccc4c(c3)OCO4)c2c1`, for which the growth is 6.19% (active).

The values above are taken from PubChem BioAssay (NCI).
